Hits are enriched below; roughly 18% of the tested compounds scored in any of these assays.
TDP1 cell CPT: qHTS for Inhibitors of human tyrosyl-DNA phosphodiesterase 1 (TDP1): qHTS in cells in presence of CPT; chicken DT40 Tdp1-/-;hTDP1 cells + 20 nM CPT, ATP luminescence, 48 h; Potency, µM (titrated, usually from 46.2 µM), for inactives: at the highest dose activity change, negative = growth inhibition, actives largely listed as inhibitors; hit rate 12% among 420,000; AID 686979, 2013; note: potency is the fitted concentration of half-maximal effect; % is set by controls: 0 for no effect and ±100 for the full control effect; nearly all actives have a fitted effect of over 55% in size
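Cell growth measured by CellTiter-Glo luminescence after a minimum 48 h, 37 C compound exposure with 20 nM CPT in Tdp1-knockout DT40 cells stably expressing hTDP1, seeded 400/well; qHTS titration format.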
IL1B secr inh: qHTS for Inhibitors of Inflammasome Signaling: IL-1-beta AlphaLISA Primary Screen; THP-1 LPS/ATP IL-1B secretion, AlphaLISA, 16 h; stronger effect = lower value; activity change, % at 57.5 µM; hit rate 4.7% among 360,000; in the data active = activity change below about -50%; inconclusive = mostly about -30% to -49%; note: % is set by controls: 0 for no effect and ±100 for the full control effect
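THP-1 cells pretreated 1 hr with compounds (up to 57.5 uM final), then stimulated with LPS (250 ng/mL final) plus ATP (1.25 mM final); secreted IL-1B measured by AlphaLISA after 16 hr, decreased signal indicating inhibition.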
TGFb inhibitor: qHTS for Inhibitors of TGF-b | HepG2 CAGA-GFP TGF-b/SMAD3 reporter, GFP fluorescence, 18 h; TGF-beta stimulated, 500 pg/mL final | Potency, µM (top dose mostly 46.1 µM), for the others: at the top dose activity, negative = inhibition, actives largely listed as inhibitors | hit rate 1.2% among 410,000 | AID 588855, 2011; note: potency is the fitted concentration of half-maximal effect; % is set by controls: 0 for no effect and ±100 for the full control effect; nearly all actives have a fitted effect of over 65% in size
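HEPG2 CAGA-GFP reporter cells (1000/well, DMEM with 1% FBS) received compounds, then recombinant TGF-beta at 500 pg/mL final for 18 hours at 37 degrees C. Per-cell GFP summed per well was normalised to unstimulated and stimulated DMSO controls before curve fitting.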
HepG2 viability: qHTS for Inhibitors of TGF-b: Cytotox Counterscreen | HepG2 CAGA-GFP viability, ATP luminescence, 18 h | Potency, µM (series often up to 46.1 µM), without a hit: at the highest dose activity change, negative = cytotoxicity, most hits filed as cytotoxic | hit rate 0.76% among 410,000 | AID 588856, 2011; note: potency is the fitted concentration of half-maximal effect
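HepG2 CAGA-GFP cells (1000/well, DMEM with 1% FBS) received compound, then TGF-beta at 500 pg/mL final, and were incubated 18 hours at 37 degrees C. Viability was read by CellTiter-Glo luminescence. Media-only wells were set as complete cell-killing and DMSO as no toxicity.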
TDP1 block: qHTS Assay for Inhibitors of Tyrosyl-DNA Phosphodiesterase (TDP1); Tyrosyl-DNA phosphodiesterase 1 (Homo sapiens), Q9NUW8; recombinant TDP1, AlphaScreen DNA substrate cleavage; Potency, µM (top dose mostly 130 µM), for inactives: at the highest dose activity change, negative = inhibition, usual class: inhibitors; hit rate 0.28% among 350,000; AID 485290, 2010; note: potency is the fitted concentration of half-maximal effect; % is set by controls: 0 for no effect and ±100 for the full control effect; nearly all actives have a fitted effect of over 40% in size
Target sequence (Q9NUW8 whole entry, looked up): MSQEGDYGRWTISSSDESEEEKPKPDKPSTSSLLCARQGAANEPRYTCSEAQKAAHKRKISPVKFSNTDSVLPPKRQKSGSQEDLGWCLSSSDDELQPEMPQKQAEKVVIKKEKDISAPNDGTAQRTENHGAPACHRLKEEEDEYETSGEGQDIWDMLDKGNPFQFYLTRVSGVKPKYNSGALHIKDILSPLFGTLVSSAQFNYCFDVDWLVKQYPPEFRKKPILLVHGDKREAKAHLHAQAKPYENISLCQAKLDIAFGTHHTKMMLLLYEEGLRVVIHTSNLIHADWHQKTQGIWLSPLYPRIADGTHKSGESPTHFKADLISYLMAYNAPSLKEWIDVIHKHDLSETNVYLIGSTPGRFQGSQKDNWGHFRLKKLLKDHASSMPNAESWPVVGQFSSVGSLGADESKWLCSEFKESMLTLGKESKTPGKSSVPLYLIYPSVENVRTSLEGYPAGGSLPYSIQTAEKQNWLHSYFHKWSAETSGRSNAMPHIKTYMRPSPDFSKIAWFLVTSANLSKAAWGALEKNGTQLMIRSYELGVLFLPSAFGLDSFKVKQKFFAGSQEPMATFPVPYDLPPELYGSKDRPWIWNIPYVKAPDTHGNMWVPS
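Recombinant human Tdp1 (E. coli-expressed, 1 nM final) preincubated with compounds 15 min at room temperature, then 5'-biotin/3'-phosphotyrosine-FITC DNA substrate (15 nM final) added for 5 min. AlphaScreen beads (10 ug/ml final) added 10 min; cleavage lowers signal.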
DT40 TDP1 no CPT: qHTS for Inhibitors of human tyrosyl-DNA phosphodiesterase 1 (TDP1): qHTS in cells in absence of CPT. DT40 Tdp1-/- hTDP1 cells, no CPT, ATP luminescence, 48 h. Potency, µM (highest dose often 46.2 µM), for the others: at the top dose activity change, negative = growth inhibition, actives largely listed as inhibitors. hit rate 15% among 420,000. AID 686978, 2013; note: potency is the fitted concentration of half-maximal effect; % is set by controls: 0 for no effect and ±100 for the full control effect; nearly all actives have a fitted effect of over 55% in size
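Compound effects on proliferation are scored in DT40 Tdp1-/-;hTDP1 cells in the absence of CPT. ATP levels (CellTiter-Glo luminescence) are recorded after a ≥48 hr, 37 °C incubation.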
Active calls of the source: *; [ ] = another dose, or the depositor's remark. Unless noted, calls come from the whole dose curve; as a rule, active = well fitted curve in the direction sought with a large enough effect; inconclusive = small, poorly fitted or top-dose-only effect, or another doubt; inactive = no such curve, though single readings can be large; an effect the other way counts as inactive or inconclusive.

Cc1cc(O)ccc1N/C=C/c1onc(C)c1[N+](=O)[O-] was read as TDP1 cell CPT -14%, IL1B secr inh inconclusive, TGFb inhibitor 1%, HepG2 viability 3%, TDP1 block 2% and DT40 TDP1 no CPT -22%.
Screening CCc1ccccc1NC(=S)NCCSc1ccc(Cl)cc1 returned TDP1 cell CPT inconclusive, IL1B secr inh -98*, TGFb inhibitor inconclusive, HepG2 viability 4%, TDP1 block 1% and DT40 TDP1 no CPT inconclusive.
CNS(=O)(=O)c1ccc(CNC[C@H]2O[C@@H](n3cnc4c(=O)[nH]c(N)nc43)[C@H](O)[C@@H]2O)cc1 was read as TDP1 cell CPT -1%, IL1B secr inh 27, TGFb inhibitor -11%, HepG2 viability 3% and DT40 TDP1 no CPT 3%.
Screening O/C(=C\c1nc2ccccc2nc1/C=C(\O)c1ccccc1)c1ccccc1 returned TDP1 cell CPT inconclusive, IL1B secr inh -98*, TGFb inhibitor -7%, HepG2 viability -15%, TDP1 block 5% and DT40 TDP1 no CPT inconclusive.
COC(=O)c1cc(OC)c(=O)c2c(OC)c(OC)ccc2c1 was read as TDP1 cell CPT -2%, TDP1 block -8%[56.1 µM] and DT40 TDP1 no CPT -3%.
COc1ccc(C(=O)CSc2nnc(CNc3ccc(C)cc3C)n2Cc2ccco2)cc1 was read as TDP1 cell CPT 18µM*, IL1B secr inh inconclusive, TGFb inhibitor inconclusive, HepG2 viability 0%, TDP1 block 8% and DT40 TDP1 no CPT 23µM*.
CSc1nc(C(=O)N2CCCC(Nc3ccc(C)c(C)c3)C2)cs1 (stereo not given) was read as TDP1 cell CPT inconclusive, IL1B secr inh inactive, TGFb inhibitor -5%, HepG2 viability 0%, TDP1 block 9% and DT40 TDP1 no CPT inconclusive.
`CC(=O)c1ccc(N2C(=O)N(Cc3cc(C)ccc3C)c3ccccc3S2(=O)=O)cc1` gave TDP1 cell CPT 23µM*, TGFb inhibitor -18%, HepG2 viability -5%, TDP1 block 5% and DT40 TDP1 no CPT 18µM*.
Screening CC(C)(C)n1nnnc1C(c1ccc(C(F)(F)F)cc1)N(Cc1ccc(F)cc1)Cc1ccco1 (stereo not given) returned TDP1 cell CPT inconclusive, IL1B secr inh -15, TGFb inhibitor -27%, HepG2 viability -21%, TDP1 block 0% and DT40 TDP1 no CPT 21µM*.
Screening COc1cccc2[nH]c(C(=O)NCc3ccc4c(c3)CCN4C(=O)c3ccc(F)cc3)cc12 returned TDP1 cell CPT inconclusive, TGFb inhibitor -45%, HepG2 viability -13%, TDP1 block 7% and DT40 TDP1 no CPT inconclusive.
`O=C1CCCN1c1ccc(S(=O)(=O)Oc2ccc(Cl)cc2)cc1[N+](=O)[O-]` gave TDP1 cell CPT 21µM*, IL1B secr inh -6, TGFb inhibitor inconclusive, HepG2 viability -34%, TDP1 block -2% and DT40 TDP1 no CPT 21µM*.
For COc1ccccc1NC(=O)Cn1nc(-c2ccncc2)nc1SCC(=O)NC1CCCC1 the results were TDP1 cell CPT 13µM*, IL1B secr inh 17, TGFb inhibitor -6%, HepG2 viability 4%, TDP1 block -8% and DT40 TDP1 no CPT 15µM*.
`CC(C)(C)C1CCC(=NNc2ccc(S(N)(=O)=O)cc2[N+](=O)[O-])CC1` (stereo not given) gave TDP1 cell CPT 16µM*, IL1B secr inh -87*, TGFb inhibitor inconclusive, HepG2 viability 11µM*, TDP1 block 8% and DT40 TDP1 no CPT 21µM*.
Screening C(=N\N=C\c1ccncc1)/c1ccncc1 returned TDP1 cell CPT -21%, IL1B secr inh 3, TGFb inhibitor -5%, HepG2 viability 2%, TDP1 block -3% and DT40 TDP1 no CPT -25%.
Cc1ccc(-c2cc(NC(=O)CCl)n(-c3ccccc3)n2)cc1 was read as TDP1 cell CPT -90%, IL1B secr inh -99*, TGFb inhibitor inconclusive, HepG2 viability -104%, TDP1 block 3% and DT40 TDP1 no CPT 7.3µM*.
O=C(NCCc1ccccc1)C1CC(=O)N(CCc2ccccc2)C1 (stereo not given) was read as TDP1 cell CPT 1%, IL1B secr inh 23, TGFb inhibitor 0%, HepG2 viability 1%, TDP1 block 4% and DT40 TDP1 no CPT -3%.
O=C(NCc1ccccc1Br)c1cccs1 was read as TDP1 cell CPT inconclusive, IL1B secr inh 3, TGFb inhibitor -2%, HepG2 viability -2% and DT40 TDP1 no CPT -29%.
Screening CC1(c2nnnn2Cc2ccccc2)CCC(=O)N1CCc1ccccc1F (stereo not given) returned TDP1 cell CPT -21%, IL1B secr inh -20 and DT40 TDP1 no CPT -12%.
Screening Cc1ccc(NC(=O)CSc2nc3ccccc3nc2N2CCOCC2)c(C)c1 returned TDP1 cell CPT -17%, IL1B secr inh -13, TGFb inhibitor -9%, HepG2 viability -10% and DT40 TDP1 no CPT inconclusive.
`COc1ccc(C(C)(C)C)cc1NC(=O)CN1C(=O)C(=O)N(Cc2ccco2)C1=O` gave TDP1 cell CPT 1%, IL1B secr inh 4, TGFb inhibitor 17%, HepG2 viability 14%, TDP1 block 4% and DT40 TDP1 no CPT 2%.
Screening CSc1nc(N)c(C#N)c(-c2ccc(Cl)cc2)c1C#N returned TDP1 cell CPT -18%, IL1B secr inh -4, TGFb inhibitor 19%, HepG2 viability -5%, TDP1 block 4% and DT40 TDP1 no CPT 16µM*.
`Nc1ccc(SC(F)(F)F)cc1` gave TDP1 cell CPT 27%, IL1B secr inh 14, TGFb inhibitor -1%, HepG2 viability 5%, TDP1 block 6% and DT40 TDP1 no CPT -9%.
`Cc1ccc(CCNC(=O)C2CCCN(C(=O)c3cc4sccc4n3C)C2)cc1` (stereo not given) gave TDP1 cell CPT -29%, IL1B secr inh -26, TGFb inhibitor -27%, HepG2 viability -26%, TDP1 block 5% and DT40 TDP1 no CPT inconclusive.

Bioassay records from PubChem BioAssay.
